From PMC4336329 (PLoS ONE, 2015)
Out of some 310,000 compounds screened, about 2,200 (0.71%) showed an effect of 50% or more. Effects have a minus sign here. This excerpt belongs to a sample that is enriched for strong results.

Biological target: human ether-à-go-go-related gene (hERG) potassium channel (human, UniProt Q12809)
Assay: primary screen, population patch clamp on CHO cells stably expressing hERG; higher = less effect of the substance

Chain of human ether-à-go-go-related gene (hERG) potassium channel (Q12809 whole entry, looked up): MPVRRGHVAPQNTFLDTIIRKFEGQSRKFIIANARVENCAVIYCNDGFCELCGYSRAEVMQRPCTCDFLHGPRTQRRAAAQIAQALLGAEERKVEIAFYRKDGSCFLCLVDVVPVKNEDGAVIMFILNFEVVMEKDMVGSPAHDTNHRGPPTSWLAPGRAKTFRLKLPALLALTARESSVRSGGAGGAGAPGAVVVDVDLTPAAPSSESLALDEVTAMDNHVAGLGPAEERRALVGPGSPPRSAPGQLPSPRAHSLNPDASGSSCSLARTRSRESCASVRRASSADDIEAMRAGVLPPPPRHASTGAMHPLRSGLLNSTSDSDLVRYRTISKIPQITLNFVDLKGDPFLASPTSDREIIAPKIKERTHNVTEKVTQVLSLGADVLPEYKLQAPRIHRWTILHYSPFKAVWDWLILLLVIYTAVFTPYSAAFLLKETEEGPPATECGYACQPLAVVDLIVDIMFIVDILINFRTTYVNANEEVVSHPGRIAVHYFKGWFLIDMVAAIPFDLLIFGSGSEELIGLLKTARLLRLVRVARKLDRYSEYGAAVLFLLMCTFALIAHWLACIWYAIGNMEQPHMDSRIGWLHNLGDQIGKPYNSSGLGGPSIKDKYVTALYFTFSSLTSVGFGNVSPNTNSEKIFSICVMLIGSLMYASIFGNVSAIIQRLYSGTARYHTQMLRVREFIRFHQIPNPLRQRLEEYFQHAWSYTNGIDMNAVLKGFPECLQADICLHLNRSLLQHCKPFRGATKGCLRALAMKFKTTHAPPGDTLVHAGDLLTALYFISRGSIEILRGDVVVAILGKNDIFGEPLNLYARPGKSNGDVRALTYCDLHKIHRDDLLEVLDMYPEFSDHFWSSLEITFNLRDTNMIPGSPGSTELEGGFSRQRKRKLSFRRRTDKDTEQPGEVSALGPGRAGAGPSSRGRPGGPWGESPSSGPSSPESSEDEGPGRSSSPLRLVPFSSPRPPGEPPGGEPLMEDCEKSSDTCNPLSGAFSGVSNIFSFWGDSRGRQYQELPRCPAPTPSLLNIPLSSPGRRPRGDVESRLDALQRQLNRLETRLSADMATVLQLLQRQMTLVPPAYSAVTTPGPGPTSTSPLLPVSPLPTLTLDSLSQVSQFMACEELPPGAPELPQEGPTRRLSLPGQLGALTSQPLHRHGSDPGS

| SMILES | hERG current change (%, negative = inhibition) at 1uM [%] |
| --- | --- |
| C#CCOCCOCCOCCNc1nc(N2CCOCC2)nc(N2CCN(C(=O)Cn3cc(CCC[NH+]=C(N)N)nn3)CC2)n1.[Cl-] | 17.5 |
| CC(C)(CN=C1NS(=O)(=O)c2ccccc21)CNC(=O)CN1C(=O)c2ccccc2C1=O | -1.01 |
| FC(F)(F)C(Oc1nc(Nc2ccc(Cl)cc2)nc(N2CCOCC2)n1)C(F)(F)F | 11.9 |
| COc1nnc(-c2ccc(C)c(S(=O)(=O)NC(C)C)c2)c2ccccc12 | -5.36 |
| Cl.O=C(c1cccc(S(=O)(=O)N2CCCCC2)c1)N1CCN(Cc2ccccc2)CC1 | 6.64 |
| Br.COc1ccc(C(=O)Cn2c(=N)n(C)c3ccccc32)cc1 | -9.98 |
| COc1cccc(-c2nc3n(n2)C(c2ccc4c(c2)OCO4)C(C(N)=O)=C(C)N3)c1 (stereo not shown) | 6.43 |
| Cc1cc(OC(C)C(=O)NCCCn2ccnc2)c2c(C)cc(=O)oc2c1 (stereo not shown) | 9.26 |
| Cc1ccc(C#CC[N+]2(C)CCCCC2)cc1.[Br-] | 14.2 |
| CC(Nc1nc(N2CCCCC2)nc2ccccc12)c1ccccc1 (stereo not shown) | -14.4 |
| Cc1ccc(N(C(=O)c2ccccn2)C2(C(=O)NC3CCCC3)CCCCC2)cc1 | 16.9 |
| Cc1ncc(S(=O)(=O)c2ccccc2)c(-c2ccccc2Cl)n1 | 2.7 |
| COc1c(C)cc(Br)cc1C(=O)Nc1cccc(-c2nc3ncccc3o2)c1 | -7.42 |
| O=S(=O)(CC(CN1CCCCC1)N1CCCCC1)c1ccccc1 (stereo not shown) | 6.73 |
| Cl.Nc1cc(F)ccc1N1CCCCCC1 | 12.7 |
| Cc1[nH]nc2c1C(C(C)c1ccccc1)C(C#N)=C(N)O2 (stereo not shown) | 7.79 |
| COc1ccc(S(N)(=O)=O)cc1C(=O)NCCCN1CCN(c2ccccc2OC)CC1.CS(=O)(=O)O | 4.07 |
| CCOc1ccc(-n2c(-c3ccc(Br)cc3)c[n+]3c2CCCCC3)cc1.[Br-] | -46.5 |
| CN1CCN(CCCNC(=O)c2ccc(CSCc3cccc(Cl)c3)o2)CC1 | 1.54 |
| CN(C)S(=O)(=O)c1ccc(C(=O)OCCCN=C2NS(=O)(=O)c3ccccc32)cc1 | -5.83 |
| Cc1nonc1NC(=O)CSc1nnc(-c2ccoc2C)n1-c1cccc(Cl)c1 | -58.8 |
| CCC(=O)c1ccc(OCC(O)CN2CCN(C(c3ccccc3)c3ccccc3)CC2)cc1 (stereo not shown) | -51.4 |
| CC(=O)N1CCC(C(=O)NC2CC(C)(C)Cc3c2cnn3-c2ccc(F)cc2)CC1 (stereo not shown) | -11.3 |
| O=C(NNC(=O)c1cccs1)c1ccc(Cl)cc1 | 9.36 |
| COC(=O)[C@H](CCSC)NC(=O)Nc1cc(C)ccc1C | 11.7 |
| Cn1c(=O)cc(OCCCC(=O)Nc2ccc3c(c2)OCCO3)c2ccccc21 | 17.2 |
| Cc1ccc(-c2cc(C(=O)N3CCCc4ccccc43)no2)cc1 | -75.5 |
| CCOC(=O)N1CCN(C(=O)/C(=C/c2ccc(Br)cc2)NC(=O)c2ccc(OC)cc2)CC1 | -81.5 |

| SMILES | hERG current change (%, negative = inhibition) at 1uM [%] |
| --- | --- |
| COc1ccccc1C(=O)N/C(=C\c1ccc(Br)cc1)C(=O)NCCCO | -0.677 |
| Cc1cc(C)n(CCN(C)C(=O)C2CCC(=O)N(CCN3CCOCC3)C2)n1 (stereo not shown) | 16.1 |
| O=C(NCC1CCCO1)C(c1ccco1)N(Cc1ccc(F)cc1)C(=O)CN1C(=O)c2ccccc2S1(=O)=O (stereo not shown) | 8.75 |
| COc1ccc2[nH]c(C(=O)NCc3ccccc3)c(C)c2c1.Cl | 10.3 |
| CCOc1ccc(NS(=O)(=O)c2ccc(SC)cc2)cc1 | 0.548 |
| S=C(NC1CCCCC1)N1CCN(C/C=C/c2ccccc2)CC1 | 3.77 |
| CCOC(=O)c1c(C)[nH]c(C)c1S(=O)(=O)NCC1CCN(Cc2ccccc2F)CC1 | 8.12 |
| CCCCn1c(=O)c(-c2ccccc2)c(O)c2ccccc21 | 16.3 |
| CCCn1nc(C(=O)Nc2ccc(N3CCOCC3)cc2)c2ccccc2c1=O | 1.6 |
| CCN(CC)Cc1c(O)ccc2occ(C(=O)c3ccc(OC)cc3)c12 | -64.2 |
| CCN(CC)c1ccc(NC(=O)CN2CCN(CC(=O)Nc3ccccc3F)CC2)cc1 | -13 |
| CN(C)c1ccc(NC(=O)CN2CCN(CC(=O)Nc3ccc(F)cc3)CC2)cc1 | -61.1 |
| CN1C(=O)C(Cc2cccs2)C(=O)N(C)C1=O | 15.2 |
| CC1(C)Cc2c(cnn2-c2ccc(F)cc2)C(NC(=O)C(C)(C)O)C1 (stereo not shown) | 12.6 |
| COc1ccc(CN2CCN(Cc3ccc(C)cc3)C(CCO)C2)cc1OC (stereo not shown) | -13.3 |
| COc1ccc(C(=O)N2CCCN(C)CC2)cc1S(=O)(=O)N1CCCc2ccccc21 | 1.09 |
| Cl.OC(COCC1COc2ccccc2O1)CN1CCN(c2ccccc2F)CC1 (stereo not shown) | -19.9 |
| CCN1CCN(c2nc3c(c(=O)[nH]c(=O)n3C)n2CCCc2ccccc2)CC1 | -81.5 |
| Cc1[nH]c2ccccc2c1C(=O)CSc1nc2cc(S(=O)(=O)N3CCCCC3)ccc2o1 | 9.62 |
| CC1(C)CC(NC(=O)C2CCN(S(=O)(=O)c3ccc(F)cc3)CC2)CC(C)(C)N1 | 16.9 |
| COc1ccc(CN2CCC(c3nc4ccc(Cl)cc4[nH]3)CC2)cc1 | -84 |
| Cc1ccc(N(CC(O)CN2CCCCC2)S(=O)(=O)c2ccc(C)cc2)cc1 (stereo not shown) | 12.8 |
| COc1ccc(NC(=S)N(CCCN2CCOCC2)C(C)c2cc3ccccc3o2)cc1 (stereo not shown) | -63.1 |
| CCOc1ccc(CN(C)CC(=O)c2c(N)n(Cc3ccccc3)c(=O)n(CC)c2=O)cc1OC | -82.5 |
| CCOc1ccc(NC(=O)CCC(=O)c2ccc(OC)cc2)cc1 | 16.1 |
| COc1ccc(/C=N/Nc2ccc(C(F)(F)F)cc2[N+](=O)[O-])cc1O | 3.36 |
| CCOC(=O)C1CCN(C(C)C(=O)c2c[nH]c3ccccc23)CC1 (stereo not shown) | -1.89 |
